TGFb SMAD3 inh: inhibitors of TGF-b signaling. 410,000 tested, 1.2% active. HepG2 CAGA-GFP TGF-b/SMAD3 reporter, GFP fluorescence, 18 h; TGF-beta stimulated, 500 pg/mL final. AID 588855. Potency, µM (top dose mostly 46.1 µM), inactives show top-dose activity, negative = inhibition, usual class: inhibitors; note: potency is the fitted concentration of half-maximal effect; % is set by controls: 0 for no effect and ±100 for the full control effect; nearly all actives have a fitted effect of over 65% in size
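HEPG2 CAGA-GFP cells (1000/well, DMEM with 1% FBS) were pre-incubated 2 h at 37 degrees C, given compound by pin tool, then stimulated with TGF-beta at 500 pg/mL final for 18 h before per-cell GFP fluorescence imaging.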
ATXN2 expr inh: reduces ATXN2 reporter expression in HEK-293 cells. HEK-293 ATXN2-luciferase reporter, luminescence, 24 h. Potency, µM (series often up to 57 µM), for inactives: at the highest dose activity change, negative = inhibition, most hits filed as inhibitors. 360,000 tested, 0.72% active. AID 1745845; note: potency is the fitted concentration of half-maximal effect; % is set by controls: 0 for no effect and ±100 for the full control effect; nearly all actives have a fitted effect of over 55% in size
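qHTS (up to 57 uM final) was run with 24 h compound exposure of reporter cells at 37 °C. Each well was multiplexed: SteadyGlo luminescence measured ATXN2-luciferase expression after a fluorogenic Gly-Phe-AFC viability readout (25 uM final).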
HepG2 tox: HepG2 cytotoxicity, counter-screen for TGF-b inhibitors. Potency, µM (series often up to 46.1 µM), for the others: at the highest dose activity change, negative = cytotoxicity, usual class: cytotoxic. 410,000 tested, 0.76% active. HepG2 CAGA-GFP viability, ATP luminescence, 18 h; note: potency is the fitted concentration of half-maximal effect
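HepG2 CAGA-GFP cells (1000/well, DMEM with 1% FBS) received compound, then TGF-beta at 500 pg/mL final, and were incubated 18 hours at 37 degrees C. Viability was read by CellTiter-Glo luminescence. Media-only wells were set as complete cell-killing and DMSO as no toxicity.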
ATXN viability: cell viability loss in ATXN counter-screen | 400,000 tested, 0.49% active | AID 651635 | S2 cells (HEK-293 line with an ATXN2-luciferase reporter) viability, CellTiter-Fluor protease fluorescence, 24 h | Potency, µM (series often up to 56.7 µM), usual class: cytotoxic; note: potency is the fitted concentration of half-maximal effect; nearly all actives have a fitted effect of over 40% in size
LDHA block: LDHA (human) enzyme inhibition. 480,000 tested, 0.15% active. P00338. activity change, % (values are at about 110 or 230 µM). purified LDHA, NADH/diaphorase-resazurin fluorescence; hits give low values. AID 1347041; in the data active = activity change below about -30%; inconclusive = mostly about -25% to -30%;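 note: plate controls were DMSO wells for no effect and wells without enzyme for full effect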
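Resorufin fluorescence (ex540/em590), read at 0 and 20 min after diaphorase/resazurin addition, reports the NADH left after a 5 min room-temperature reaction of 2 nM human LDH5 with 0.06 mM NADH and 0.2 mM pyruvate.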
IDH1 R132H inh: inhibitors of human mutant IDH1 R132H. O75874. IDH1-R132H enzyme, NADPH consumption, diaphorase/resazurin fluorescence. Potency, µM (top dose mostly 76.6 µM), inactives show at the top dose activity change, negative = inhibition, actives largely listed as inhibitors. 390,000 tested, 0.093% active; note: potency is the fitted concentration of half-maximal effect; % is set by controls: 0 for no effect and ±100 for the full control effect; nearly all actives have a fitted effect of over 65% in size
Target sequence (O75874 whole entry R132H, stated change not applied): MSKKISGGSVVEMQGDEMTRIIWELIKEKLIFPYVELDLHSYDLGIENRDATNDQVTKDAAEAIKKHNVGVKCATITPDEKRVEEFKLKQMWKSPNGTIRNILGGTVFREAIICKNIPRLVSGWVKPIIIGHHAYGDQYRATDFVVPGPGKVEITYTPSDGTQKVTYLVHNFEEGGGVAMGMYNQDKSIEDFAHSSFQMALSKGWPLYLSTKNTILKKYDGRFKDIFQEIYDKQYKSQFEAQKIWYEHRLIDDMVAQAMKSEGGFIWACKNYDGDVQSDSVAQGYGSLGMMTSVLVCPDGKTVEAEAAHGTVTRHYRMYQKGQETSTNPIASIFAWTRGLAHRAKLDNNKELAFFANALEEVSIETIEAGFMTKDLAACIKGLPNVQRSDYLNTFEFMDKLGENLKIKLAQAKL
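IDH1-R132H (0.5 ug/mL) preincubated 30 min with compound, then NADPH (0.016 mM) and alpha-KG (2 mM) added; 80 min at RT, pH 7.5. Remaining NADPH coupled via diaphorase/resazurin to fluorescence (540/590 nm); concentration-response curves normalized to no-enzyme control.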
* marks the source's active call; other numbers are inactive results; i = inactive; ? = inconclusive; . = not tested or not shown. In the library only some 2.2% were active in any assay of this set; here they are far more common. Unless noted, calls come from the whole dose curve; as a rule, active = well fitted curve in the direction sought with a large enough effect; inconclusive = small, poorly fitted or top-dose-only effect, or another doubt; inactive = no such curve, though single readings can be large; an effect the other way counts as inactive or inconclusive.

SMILES | TGFb SMAD3 inh | ATXN2 expr inh | HepG2 tox | ATXN viability | LDHA block | IDH1 R132H inh
Cc1cccc(-c2noc(-c3c(C)noc3C)n2)c1 | 0% | 22% | -168% | i | -4 | 14%
Cc1cccc(C(=O)N(Cc2nc(-c3ccc(Cl)cc3)no2)C(C)C)c1 | ? | ? | -8% | i | 6 | 1%
O=C(O)c1ccccc1NS(=O)(=O)c1cccc2nsnc12 | -2% | 6% | 5% | i | -1 | -2%
O=C(N/N=C/C=C\c1ccccc1[N+](=O)[O-])c1cc(-c2ccc3ccccc3c2)n[nH]1 | 13µM* | -31% | 8.9µM* | ? | ? | -4%
CC(C)CN(C(=O)COC(=O)C12CC3CC(CC(C3)C1)C2)c1c(N)n(Cc2ccccc2)c(=O)[nH]c1=O | 3% | 14µM* | 3% | 22µM* | -5 | 1%
CCCCC[C@@H]1[C@@H]2C(=C(OCC)C[C@@H]3C(=O)N(c4ccccc4)C(=O)[C@H]23)[C@H](c2ccccc2)N1S(=O)(=O)c1ccc(C)cc1 | -18% | -8% | -2% | i | -10 | .
COc1ccc(O)c(C2Nc3ccccc3-n3c(-c4ccccc4)c4c(=O)n(C)c(=O)n(C)c4c32)c1 (centres undefined) | ? | -6% | -30% | i | -9 | 5%
CCc1ccc(OCC(=O)NC(NC(=S)Nc2ccc(Cl)cc2)C(Cl)(Cl)Cl)cc1 (centres undefined) | 7.1µM* | ? | 8.9µM* | . | ? | 1%
Cc1ccc(Cn2c(CN3CCC(C(=O)NCc4cccnc4)CC3)cc3ccccc32)cc1 | ? | ? | 11µM* | . | -1 | 8%
CC[C@H](C)Cc1cn([C@@H](CCCN=C(NC(=O)OC(C)(C)C)NC(=O)OC(C)(C)C)C(=O)NCCCCCCCCCCC(=O)N2CCN(C(=O)OC(C)(C)C)CC2)nn1 | ? | ? | -35% | 18µM* | 0 | 5%
CSCCC(NC(=O)c1ccccc1Cl)C(=O)N1CCN(C(c2ccccc2)c2ccccc2)CC1 (centres undefined) | -21% | 3% | 19% | i | -5 | 4%
CC1(C)CC(=O)C=C(c2ccc(-c3cnc4ccccc4c3)cc2)C1=O | -6% | ? | -23% | 7.9µM* | -4 | 0%
COc1cc(C)c2sc3ccccc3c(=O)c2c1NCCN(C)C | ? | . | -125% | . | 1 | 12%
O=C(COc1ncnc2ccccc12)Nc1ccc(F)c(F)c1 | . | . | . | . | 0 | .
NC(=O)N/N=C\c1cc(Br)ccc1O | -3% | ? | -27% | . | 11 | 6%
Cc1n[nH]c(C)c1NC(=O)CN1CCN(S(=O)(=O)c2ccc(C(F)(F)F)cc2)CC1 | -10% | -19% | -60% | i | -37* | -21%
Cc1cc(Nc2cccc(C(F)(F)F)c2)nc2ccc(NC(=O)c3cncc(Br)c3)cc12 | ? | . | 10µM* | . | 0 | 7%
C(=NN1CCCCCC1)c1cccc2ccccc12 | 6% | 10% | -20% | i | -14 | 1%
CCCCCn1c(NCc2ccc(OC)cc2)nc2ccccc21 | 13µM* | ? | -48% | ? | 2 | 12%
Nc1ccc2c(c1)C(=O)C(=O)c1ccccc1-2 | ? | 4.5µM* | 4µM* | 6.3µM* | 32 | 11%
Cc1ccc(NC(=O)c2c(C(F)(F)F)nn(C)c2SCc2cccc(C(F)(F)F)c2)cc1C | -17% | 6% | -12% | i | 1 | 1%
Cn1cc(CN2CCC(C(=O)Nc3cccc(-c4cccc(F)c4)c3)CC2)cn1 | 11µM* | -23% | -58% | i | -2 | -13%
Cc1ccc(C)c(N2CCN(C(=O)c3cc4ccc5cccnc5c4[nH]3)CC2)c1 | 16µM* | . | -23% | . | -1 | 4%
